{
  "source": "PubChem BioAssay",
  "data": [
    {"biological_target": "Calmodulin-1 (Homo sapiens) (UniProt P0DP23)", "experiment": "CALM1 binders on microarrays, EGTA buffer, profiling panel, biochemical, small-molecule microarray, Cy5-labelled CALM1 (AID 1111);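 further: labelled calmodulin applied in Tris saline Tween buffer holding calcium plus EGTA and DTT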", "conditions": "Cy5-CALM1 binding fluorescence, higher = more signal", "values": [
      {"smiles": "CCCNC(=O)[C@@H]1c2ccccc2C(=O)N(Cc2ccc(OC(F)(F)F)cc2)[C@H]1c1ccc(CO)cc1", "composite z-score": 0.222},
      {"smiles": "O=C1OCCC=C[C@H]2OC34C=CCN(Cn5nnc6ccccc65)C(=O)[C@H]3N(CCCO)C(=O)[C@@H]4C12", "note": "(stereo not given in full)", "composite z-score": -0.5},
      {"smiles": "CCOC(=O)C[C@H]1[C@H](OC(=O)c2ccc(-c3ccccc3)cc2)[C@@H](NC(=O)CC(C)C)c2cc(OCCCO)ccc2N1C(=O)c1ccc2ccccc2n1", "composite z-score": 0.326},
      {"smiles": "COCCOC(=O)N1C(=O)[C@@]2(c3cc(C#CC4=CCCCC4)ccc31)[C@H](c1ccccc1OCCO)N1[C@H](c3ccccc3)[C@H](c3ccccc3)OC(=O)[C@H]1[C@@H]2C(=O)NC[C@H](O)c1ccccc1", "composite z-score": 1.04},
      {"smiles": "COCCCNC(=O)[C@@]1(Sc2ccc(C)cc2)CC(=O)N(C2Cc3ccccc3C2)[C@@H]1c1ccc(CO)cc1", "composite z-score": -0.176},
      {"smiles": "COc1cc2c(cc1O)C(c1ccc(CN3CCCC3)cc1)N(Cc1cc3c(cc1Br)OCO3)CC2", "note": "(stereo not given)", "composite z-score": 1.47},
      {"smiles": "CC(C)(C)OC(=O)CC[C@@]1(C(=O)NCC(O)CO)N=C(c2ccc(OCCCO)cc2)O[C@@H]1c1ccccc1CN=[N+]=[N-]", "note": "(stereo not given in full)", "composite z-score": 1.25},
      {"smiles": "Cc1ccc(S[C@]2(C(=O)NCCN3CCOCC3)CC(=O)N(Cc3ccccc3Cl)[C@@H]2c2ccc(CO)cc2I)cc1", "composite z-score": 0.0002},
      {"smiles": "CC1CC/C=C\\[C@H]2OC34C=CCN(C(C)(C)C)C(=O)[C@H]3N(CCCCCO)C(=O)[C@@H]4C2C(=O)O1", "note": "(stereo not given in full)", "composite z-score": -0.835},
      {"smiles": "COc1ccc(CCNC(=O)[C@@]2(c3ccc([N+](=O)[O-])cc3)CC(=O)N(C3CCCCC3)[C@@H]2c2ccc(CO)cc2)cc1", "composite z-score": 0.36}
    ]}
  ]
}
